From the supplement of paper PMC9433436 come the findings set out here.

± gives the standard deviation of the averaged measurements. The full ranking holds about 4,100 sequences; the median of “relative kcat/Km (krel) vs genomic leader AAAGAU” is about 1.7, and the highest 2% start at about 6.5. Only a selection was taken, and the highest values are over-represented in it overall.

For the assay, the target named is T1, E. coli RNase P holoenzyme (M1 P RNA + rnpA protein) (UniProt P0A7Y8).
T1 sequence: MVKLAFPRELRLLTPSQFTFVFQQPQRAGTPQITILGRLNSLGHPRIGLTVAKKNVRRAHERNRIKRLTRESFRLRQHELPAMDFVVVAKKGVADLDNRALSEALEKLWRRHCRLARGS
The assay is described as follows: relative kcat/Km (krel) vs genomic leader AAAGAU (relative (reference leader = 1)); higher = faster RNase P cleavage. As for the experimental part: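 HTS-Kin: a pool of ptRNA-Met (21C construct) with all 4096 combinations of 5' leader nucleotides N(-6) to N(-1) was processed in vitro by E. coli RNase P (P RNA + rnpA/C5 protein) under multiple-turnover conditions at 37 C, pH 8, 17.5 mM MgCl2. Residual substrate was Illumina-sequenced at several fractions reacted, and relative kcat/Km (krel) was computed by internal competition kinetics, calibrated to the genomic leader (AAAGAU = 1). The listed hexamer is the varied N(-6)..N(-1) leader (DNA letters), and it sits between a fixed 5' stem-loop flank (GCAUGCACGAAAGUGCGUGCUAUGAA) and the mature tRNA-Met starting GGCUACGUAGCUCAGUUGG. Two technical replicates are averaged.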

The mark [1] stands for this setting: fraction of substrate reacted: ~9-10% (9.79% repeat 1, 9.1% repeat 2).
Setting [2] is: fraction of substrate reacted: ~13-16% (15.68% repeat 1, 13.17% repeat 2).
Setting [3] is: fraction of substrate reacted: ~26-29% (28.66% repeat 1, 26.4% repeat 2).

For CTGCCA, the “relative kcat/Km” value is 1.58 ± 1 under setting [1], 0.692 ± 0.67 under setting [2] and 1.19 ± 0.3 under setting [3].
For GTCCAT, in that order: 4.26 ± 0.8, 6.41 ± 1.5 and 9.1 ± 4.4.
For TACTAT, the “relative kcat/Km” value runs as follows: under setting [1], 4.15 ± 0.89; under setting [2], 6.07 ± 1.3; under setting [3], 9 ± 3.9.
For TGATAC, in that order: 2.83 ± 0.46, 3.97 ± 0.42 and 5.76 ± 2.1.
In the case of GCCTTT, the “relative kcat/Km” value turned out to be 3.36 ± 1.7 under setting [1], 3.71 ± 0.066 under setting [2] and 5.06 ± 1.7 under setting [3].
On to GCCCGG, for which the “relative kcat/Km” value under setting [1] was found to be 0.406 ± 0.099 and the “relative kcat/Km” value under setting [3] amounted to 0.437 ± 0.31.
As for GTCCGC, the “relative kcat/Km” value worked out at 3.94 ± 0.68 under setting [1], 5.24 ± 1.4 under setting [2] and 8 ± 3.3 under setting [3].
For GCCAAG, in that order: 0.818 ± 0.62, 0.757 ± 0.36 and 2.63 ± 0.93.
The corresponding values for TTATCT are 2.77 ± 0.45, 3.58 ± 0.95 and 5.02 ± 2.2.
The corresponding values for ATGAAG are 0.588 ± 0.19, 0.919 ± 0.16 and 1.85 ± 0.42.
Take TGTTGA: the “relative kcat/Km” value reads like this: under setting [1], 2.15 ± 0.44; under setting [2], 3.32 ± 1.3; under setting [3], 5.59 ± 2.1.
The corresponding values for CAGCGC are 1.95 ± 0.83, 1.4 ± 0.14 and 2.09 ± 0.64.
The corresponding values for GCCCTC are 1.81 ± 0.28, 2.28 ± 1.4 and 3.98 ± 1.6.
As to TTCAAA, the “relative kcat/Km” value under setting [1] was 4.87 ± 2.9, the “relative kcat/Km” value under setting [2] stood at 6.52 ± 1.5 and the “relative kcat/Km” value under setting [3] came out at 9.38 ± 3.5.
For the sequence CCTCCC, the “relative kcat/Km” value amounted to 0.874 ± 0.5 under setting [1], 1.06 ± 0.17 under setting [2] and 1.57 ± 0.17 under setting [3].
As to TAAGGC, the “relative kcat/Km” value reads like this: under setting [1], 1.46 ± 0.72; under setting [3], 2.44 ± 2.2.
For the sequence TACCGC, the “relative kcat/Km” value by setting is: under setting [1], 3.15 ± 1.3; under setting [2], 4.16 ± 0.76; under setting [3], 6.03 ± 2.5.
On to CTAGAT, for which the “relative kcat/Km” value is, setting by setting: under setting [2], 1.15 ± 0.17; under setting [3], 1.83 ± 0.17.
GACTGT: the “relative kcat/Km” value was 0.875 ± 0.79 under setting [1], 1.18 ± 0.32 under setting [2] and 1.09 ± 0.23 under setting [3].
On to GTCTTG, for which the “relative kcat/Km” value runs as follows: under setting [1], 2.05 ± 1.9; under setting [2], 1.96 ± 0.21; under setting [3], 3.58 ± 0.69.
For TACTTA, in that order: 3.1 ± 0.66, 4.1 ± 0.88 and 5.63 ± 2.6.
Take CTCGCG: the “relative kcat/Km” value is, setting by setting: under setting [1], 2.22 ± 1.4; under setting [2], 1.19 ± 1.2; under setting [3], 3.19 ± 1.
For the sequence TCCTCG, the “relative kcat/Km” value turned out to be 2.35 ± 1.9 under setting [1], 2.52 ± 0.14 under setting [2] and 3.64 ± 0.61 under setting [3].
The corresponding values for CCCGAG are 1.48 ± 0.82, 0.888 ± 0.25 and 3.16 ± 0.072.
As for CTCTAT, the “relative kcat/Km” value under setting [1] came out at 4.59 ± 0.51, the “relative kcat/Km” value under setting [2] was 6.38 ± 1.7 and the “relative kcat/Km” value under setting [3] is 9.17 ± 4.
As to AGCTAA, the “relative kcat/Km” value was 3.22 ± 1.8 under setting [1], 3.61 ± 1 under setting [2] and 5.8 ± 3 under setting [3].
Regarding CACTCC, the “relative kcat/Km” value was found to be 3.12 ± 2.1 under setting [1], 3.9 ± 0.2 under setting [2] and 5.21 ± 1.3 under setting [3].
The corresponding values for CACAAT are 3.85 ± 1.2, 4.61 ± 0.51 and 6.78 ± 2.9.
Turning to TAACCG, the “relative kcat/Km” value under setting [3] came out at 0.9 ± 0.51.
TTTGCT: the “relative kcat/Km” value was determined as 0.76 ± 0.28 under setting [1], 0.721 ± 0.56 under setting [2] and 0.983 ± 0.097 under setting [3].
With TCTAAG, the “relative kcat/Km” value under setting [1] amounted to 2.04 ± 1.6, the “relative kcat/Km” value under setting [2] was 1.47 ± 0.52 and the “relative kcat/Km” value under setting [3] stood at 2.47 ± 0.27.
In the case of TTTATT, the “relative kcat/Km” value was found to be 2.77 ± 0.82 under setting [1], 3.08 ± 0.42 under setting [2] and 4.5 ± 2.1 under setting [3].
For CTCTGT, in that order: 0.825 ± 0.31, 1.81 ± 1.4 and 2.05 ± 1.6.
Take GCGAAT: the “relative kcat/Km” value runs as follows: under setting [1], 0.964 ± 0.25; under setting [2], 1.54 ± 0.49; under setting [3], 2.09 ± 0.45.
On to CAAACG, for which the “relative kcat/Km” value is 0.172 ± 0.13 under setting [2] and 0.797 ± 0.69 under setting [3].
As to GACTGC, the “relative kcat/Km” value under setting [1] worked out at 3.44 ± 0.14, the “relative kcat/Km” value under setting [2] came to 3.38 ± 0.99 and the “relative kcat/Km” value under setting [3] was 4.88 ± 1.6.
Take CGCGTA: the “relative kcat/Km” value turned out to be 2.07 ± 0.78 under setting [1], 1.48 ± 0.56 under setting [2] and 2.18 ± 0.99 under setting [3].
The corresponding values for GTTTAC are 3.75 ± 0.76, 4.65 ± 0.88 and 7.14 ± 3.
For CAAAAA, in that order: 1.14 ± 0.13, 0.985 ± 0.72 and 2.42 ± 0.98.
Take TCCCAA: the “relative kcat/Km” value is, setting by setting: under setting [1], 4.73 ± 3.1; under setting [2], 4.63 ± 0.2; under setting [3], 6.94 ± 2.3.
For TTCTCC, in that order: 5.23 ± 2.1, 6.12 ± 0.67 and 8.25 ± 3.
For GTTGTT, in that order: 0.832 ± 0.53, 0.86 ± 0.24 and 1.07 ± 0.92.
For TCCAAT, in that order: 3.48 ± 2.1, 4.14 ± 0.76 and 6.63 ± 2.2.
With CACTAC, the “relative kcat/Km” value under setting [1] is 4.63 ± 0.25, the “relative kcat/Km” value under setting [2] stood at 6.82 ± 2.5 and the “relative kcat/Km” value under setting [3] is 8.23 ± 3.5.
For CGGACC, in that order: 0.889 ± 0.39, 0.714 ± 0.41 and 0.577 ± 0.38.
Take TACATG: the “relative kcat/Km” value amounted to 0.765 ± 0.67 under setting [1], 1.44 ± 0.13 under setting [2] and 3.16 ± 1.2 under setting [3].
For TATCGA, in that order: 3.95 ± 1.2, 4.7 ± 0.84 and 6.39 ± 2.6.
